{"source": "PubChem BioAssay (NCI)", "note": "Compounds without any hit were thinned out: in the full panel of roughly 83,000, 20% have a hit.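 Treatment: one concentration, 48 hours, 96-well format. Scoring: percent growth, with anything below 10 considered active.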 A number with no mark means an inactive call. Activity calls are given as the source filed them.", "data": [{"test_system": "MDA-MB-468 breast", "experiment": "NCI-60 one-dose screen, 48 h (100 = growth as untreated, 0 = no growth, -100 = all killed)", "settings": "10 µM unless noted", "values": [{"compound": "COc1c(Cl)cc(Cl)cc1Cl", "growth": "110%"}, {"compound": "CN1C2CCC1CN(c1cnc(C(=O)Nc3cc(F)cc4cccnc34)cn1)C2", "growth": "13.1%"}, {"compound": "COC(=O)CCc1cc(O)c2c(c1)[C@@H](C(=O)OC)[C@H](c1ccc(O)c(O)c1)O2", "growth": "83.4%"}, {"compound": "CN1CCN(C2=C(Cl)C(=O)c3ccccc3C2=O)CC1", "growth": "57%"}, {"compound": "O=C1/C=C/[C@@H](O)[C@@H]2C[C@@H](O)C[C@H]2/C=C/CCC[C@H](CCc2cccc3ccccc23)O1", "growth": "-32.4% (active)"}, {"compound": "O=C(NCCNc1nccc(-c2c(-c3cccc(O)c3)nc3sccn23)n1)c1ccccc1O", "growth": "52%"}, {"compound": "O=C1Nc2cc(-c3ccc(NC(=O)C4CC4)cc3)ccc2/C1=C/c1ccc[nH]1", "growth": "0.756% (active)"}, {"compound": "Clc1cccc(Nc2ncnc3ccc(-c4cnc5[nH]ccc5c4)cc23)c1", "growth": "-16.9% (active)"}, {"compound": "COc1ncc2cc1NS(=O)(=O)c1cccc(c1)C(=O)NCC1=CC=C(S1)c1ncnc3c1SC2=C3C", "growth": "-34.5% (active)"}, {"compound": "O=c1sc2ncnc3ncn1c32", "growth": "8.83% (active)"}, {"compound": "C=C(C)[C@@H]1CC[C@]2(CN)CC[C@]3(C)[C@H](CC[C@@H]4[C@@]5(C)CCC(=O)NC(C)(C)[C@@H]5CC[C@]43C)[C@@H]12", "growth": "35.5%"}, {"compound": "COc1cccc(NC(=O)Nc2ccc(Nc3ncnc4sc5c(c34)CCN(C(=O)CCl)C5)cc2)c1", "growth": "117%"}, {"compound": "COc1ccc(C(=O)C(C)C)c2ccccc12", "growth": "102%"}, {"compound": "COc1ccc(/C=C(/C(=O)N2CCN(c3ccc(C)cc3)CC2)c2cc(OC)c(OC)c(OC)c2)cc1N", "growth": "29.6%"}, {"compound": "C#Cc1cccc(NC(=O)Nc2cccc(NC(=O)CCl)c2)c1", "growth": "-43.5% [8.25 µM] (active)"}, {"compound": "CN1CCN(CCOc2ccc(-c3cnc4c(-c5ccc(C(F)(F)F)cc5)cnn4c3)cc2)CC1", "growth": "42.1%"}, {"compound": "CN(C)/N=C/c1ccccc1O", "growth": "97.8%"}, {"compound": "COc1cccc(/C=N/NC(=O)c2ccccc2N2CCCC2)c1O", "growth": "0.775% (active)"}, {"compound": "O=C(Nc1ccc(Nc2ccncc2)cc1)c1ccc([N+](=O)[O-])cc1", "growth": "-28.1% (active)"}, {"compound": "COc1ccc2oc(=O)cc(CN3C(=O)S/C(=C\\c4ccc(Cl)cc4)C3=O)c2c1", "growth": "101%"}, {"compound": "CN(C)CCNc1nc2ccccc2c2c(=O)c3cc(F)ccc3sc12", "growth": "-28.1% (active)"}, {"compound": "COc1cc2cc(Oc3ccc(NC(=O)c4cccc(C(F)(F)F)c4)cc3)c(C)nc2cc1OCCN1CCCCC1", "growth": "37.6%"}, {"compound": "NS(=O)(=O)c1ccc(C2C3=C(CCCC3=O)OC3=C2C(=O)c2ccccc2C3=O)cc1", "note": "(stereo not given)", "growth": "-47.4% (active)"}, {"compound": "CS(=O)(=O)Nc1ccc([N+](=O)[O-])cc1Oc1ccccc1", "growth": "100%"}, {"compound": "C(=C(\\C1=NCCN1)n1cnc2ccccc21)/c1cccc2ccccc12", "growth": "80.6%"}, {"compound": "CN1C2C=CC(=O)C1C1C(=O)N(c3ccccc3)C(=O)C12", "note": "(stereo not given)", "growth": "0.669% (active)"}, {"compound": "O=C1CSC(c2ccccc2)N1c1ccccc1", "note": "(stereo not given)", "growth": "90.6%"}, {"compound": "CN1CCN(c2cc3c(cc2F)c(=O)c(C(=O)O)cn3-c2ccc(F)cc2)CC1", "growth": "110%"}, {"compound": "CCN(CC)CCNC(=O)C(Cl)=C1C(Cl)=C(Cl)C(Cl)=C1Cl", "growth": "75.8%"}, {"compound": "NS(=O)(=O)c1cccc(Nc2nc(SCC(=O)c3ccc(Cl)cc3)nc3c2CCC3)c1", "growth": "79.8%"}, {"compound": "CCOC(=O)C1=C(C)N=C2Sc3cccc(OC)c3N2[C@H]1c1ccccn1", "growth": "108%"}, {"compound": "O=C(C[P+](c1ccccc1)(c1ccccc1)c1ccccc1)c1ccccc1", "growth": "103%"}, {"compound": "O=S(=O)(Nc1cccc2cc(OS(=O)(=O)c3ccccc3)ccc12)c1ccccc1", "growth": "13.4%"}, {"compound": "CCNc1ccc2ccccc2c1N=Nc1ccc(N=Nc2ccccc2)cc1", "growth": "104%"}, {"compound": "CCc1ccc(Cc2cnc(NC(=O)c3cc(C)oc3C)s2)cc1", "growth": "9.5% (active)"}, {"compound": "COc1ccc(Cc2cnc(NC(=O)c3cc(C)oc3C)s2)cc1", "growth": "14.8%"}, {"compound": "Cc1cc(C)cc(Nc2nccc(-c3c(-c4ccc(F)cc4)ncn3C3CCNCC3)n2)c1", "growth": "-29.9% (active)"}, {"compound": "Cc1csc(N/N=C/c2ccncc2)n1", "growth": "107%"}, {"compound": "CC(=O)NNC(=O)c1sc(NC(C)=O)nc1C", "growth": "104%"}, {"compound": "CCCCCCCC/C=C\\CCCCCCCCOc1ccccc1CC(=O)NCC[N+]1(C)CCCCC1", "growth": "-9.98% (active)"}]}]}
